Common to all, as to experiment: DAPPL (digital affinity profiling via proximity ligation, sequencing); 10 mM Tris-HCl pH 7.5, 50 mM NaCl, 1 mM DTT, 4% glycerol, room temperature, 30 min; GST-TFs on glutathione beads, 16-mer random dsDNA library, 0.1% formaldehyde crosslink after washing; high values mean tight binding
In one test the target is T1, FEV (Homo sapiens, UniProt Q99581 1-238).
T1 sequence: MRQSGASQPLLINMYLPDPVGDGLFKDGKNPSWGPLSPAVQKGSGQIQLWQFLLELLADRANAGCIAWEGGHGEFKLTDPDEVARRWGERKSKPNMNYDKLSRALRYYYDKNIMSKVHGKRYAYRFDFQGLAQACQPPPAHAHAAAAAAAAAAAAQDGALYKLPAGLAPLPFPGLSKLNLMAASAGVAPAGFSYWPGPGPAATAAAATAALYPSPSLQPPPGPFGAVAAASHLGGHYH
As to conditions: protein: recombinant; tags: N-terminal GST; dsDNA, one strand shown. In short, it runs like this:
(§1)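 Binding signal is each hexamer's read frequency for a factor divided by its frequency in the tag-only sample. The factors were GST-fused human transcription factors from yeast, captured on glutathione beads, DNA-barcoded and pooled with that sample. Pools were incubated with 200 nmole of a random double-stranded 16-mer DNA library in Tris/NaCl/DTT/glycerol buffer at room temperature for 30 min, then washed, crosslinked with 0.1% formaldehyde, proximity-ligated with BsaI/T4 ligase (1 h, 37 °C), PCR-amplified and sequenced on an Illumina NextSeq500.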

In the next test the target is ETV5 (Homo sapiens, UniProt P41161 1-510). The conditions noted are these: protein: recombinant; tags: N-terminal GST; dsDNA, one strand shown. The method in brief: as §1
For a further test, the target named is HSF1 (Homo sapiens, UniProt Q00613 1-529). As to conditions: protein: recombinant; tags: N-terminal GST; chain copies: 3; dsDNA, one strand shown. In short, it runs like this:
as §1

For another test, the target named is T2, SPIC (Homo sapiens, UniProt Q8N5J4 1-248).
T2 sequence: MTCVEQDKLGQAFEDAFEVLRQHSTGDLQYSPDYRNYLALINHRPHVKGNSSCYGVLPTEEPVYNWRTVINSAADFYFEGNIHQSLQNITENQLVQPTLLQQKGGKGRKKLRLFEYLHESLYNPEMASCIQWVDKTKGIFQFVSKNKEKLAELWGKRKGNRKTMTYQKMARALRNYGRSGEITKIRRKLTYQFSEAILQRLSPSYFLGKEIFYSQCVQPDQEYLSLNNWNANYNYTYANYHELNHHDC
As to conditions: protein: recombinant; tags: N-terminal GST; dsDNA, one strand shown. In short, it runs like this:
as §1

A further test addresses ELF4 (Homo sapiens, UniProt Q99607 1-663). As to conditions: protein: recombinant; tags: N-terminal GST; dsDNA, one strand shown. In short, it runs like this:
as §1

The target in another test is T3, ELK4 (Homo sapiens, UniProt P28324-2 1-405).
T3 sequence: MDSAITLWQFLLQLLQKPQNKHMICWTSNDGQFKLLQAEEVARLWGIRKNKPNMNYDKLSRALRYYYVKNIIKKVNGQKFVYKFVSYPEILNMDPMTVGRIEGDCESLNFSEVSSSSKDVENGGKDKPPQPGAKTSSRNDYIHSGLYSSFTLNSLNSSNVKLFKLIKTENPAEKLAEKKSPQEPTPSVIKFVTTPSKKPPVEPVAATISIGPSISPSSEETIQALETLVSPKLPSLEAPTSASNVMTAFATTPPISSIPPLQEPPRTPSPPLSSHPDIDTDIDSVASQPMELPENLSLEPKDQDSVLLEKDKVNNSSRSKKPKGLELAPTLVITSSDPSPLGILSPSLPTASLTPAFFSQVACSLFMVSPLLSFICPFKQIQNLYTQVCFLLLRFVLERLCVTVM
The conditions noted are these: protein: recombinant; tags: N-terminal GST; dsDNA, one strand shown. In short, it runs like this:
as §1

The next test concerns the target T4, ETV2 (Homo sapiens, UniProt O00321 1-342).
T4 sequence: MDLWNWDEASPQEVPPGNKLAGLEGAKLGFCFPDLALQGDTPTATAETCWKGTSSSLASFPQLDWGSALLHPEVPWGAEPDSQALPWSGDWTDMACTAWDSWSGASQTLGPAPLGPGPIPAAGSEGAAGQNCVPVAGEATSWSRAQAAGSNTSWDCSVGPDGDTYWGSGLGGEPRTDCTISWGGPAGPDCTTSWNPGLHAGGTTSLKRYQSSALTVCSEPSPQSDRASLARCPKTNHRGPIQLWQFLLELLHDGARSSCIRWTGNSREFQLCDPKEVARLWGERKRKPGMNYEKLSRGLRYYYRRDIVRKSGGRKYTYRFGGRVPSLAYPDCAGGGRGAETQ
The conditions noted are these: protein: recombinant; tags: N-terminal GST; dsDNA, one strand shown. The method in brief: as §1

In another test the target is T5, ELF3 (Homo sapiens, UniProt P78545 1-371).
T5 sequence: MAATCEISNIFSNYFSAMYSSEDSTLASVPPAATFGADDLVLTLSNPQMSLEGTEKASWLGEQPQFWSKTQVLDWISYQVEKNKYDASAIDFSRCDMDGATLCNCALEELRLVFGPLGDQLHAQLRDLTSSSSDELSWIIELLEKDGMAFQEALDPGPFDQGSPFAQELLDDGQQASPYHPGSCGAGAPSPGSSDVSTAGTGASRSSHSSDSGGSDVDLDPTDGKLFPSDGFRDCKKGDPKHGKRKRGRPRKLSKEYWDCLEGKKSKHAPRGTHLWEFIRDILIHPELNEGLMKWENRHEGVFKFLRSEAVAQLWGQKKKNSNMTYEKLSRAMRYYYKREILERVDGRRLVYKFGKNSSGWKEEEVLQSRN
As to conditions: protein: recombinant; tags: N-terminal GST; dsDNA, one strand shown. In short, it runs like this:
as §1

For a further test, the target named is CRX (Homo sapiens, UniProt O43186 1-299). As to conditions: protein: recombinant; tags: N-terminal GST; dsDNA, one strand shown. The method in brief:
as §1

For another test, the target named is ETV1 (Homo sapiens, UniProt P50549 1-477). As to conditions: protein: recombinant; tags: N-terminal GST; dsDNA, one strand shown. In short, it runs like this: as §1
The target of another test is T6, ERF (Homo sapiens, UniProt P50548 1-548).
T6 sequence: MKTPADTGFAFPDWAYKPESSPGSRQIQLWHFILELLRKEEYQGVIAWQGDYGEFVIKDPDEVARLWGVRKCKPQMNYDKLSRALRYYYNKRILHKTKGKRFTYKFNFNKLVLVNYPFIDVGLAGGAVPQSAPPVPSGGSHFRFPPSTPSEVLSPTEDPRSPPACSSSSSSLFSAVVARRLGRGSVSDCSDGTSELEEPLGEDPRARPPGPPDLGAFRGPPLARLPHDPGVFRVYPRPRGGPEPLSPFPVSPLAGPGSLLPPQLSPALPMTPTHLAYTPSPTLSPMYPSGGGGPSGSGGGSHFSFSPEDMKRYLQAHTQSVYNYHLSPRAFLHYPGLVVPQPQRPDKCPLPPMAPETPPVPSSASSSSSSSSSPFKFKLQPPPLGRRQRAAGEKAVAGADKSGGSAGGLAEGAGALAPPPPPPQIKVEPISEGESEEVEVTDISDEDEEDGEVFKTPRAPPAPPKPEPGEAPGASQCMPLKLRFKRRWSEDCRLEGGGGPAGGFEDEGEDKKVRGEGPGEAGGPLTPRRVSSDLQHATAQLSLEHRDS
As to conditions: protein: recombinant; tags: N-terminal GST; dsDNA, one strand shown. The method in brief: as §1

For the next test, the target named is T7, ETV3L (Homo sapiens, UniProt Q6ZN32 1-361).
T7 sequence: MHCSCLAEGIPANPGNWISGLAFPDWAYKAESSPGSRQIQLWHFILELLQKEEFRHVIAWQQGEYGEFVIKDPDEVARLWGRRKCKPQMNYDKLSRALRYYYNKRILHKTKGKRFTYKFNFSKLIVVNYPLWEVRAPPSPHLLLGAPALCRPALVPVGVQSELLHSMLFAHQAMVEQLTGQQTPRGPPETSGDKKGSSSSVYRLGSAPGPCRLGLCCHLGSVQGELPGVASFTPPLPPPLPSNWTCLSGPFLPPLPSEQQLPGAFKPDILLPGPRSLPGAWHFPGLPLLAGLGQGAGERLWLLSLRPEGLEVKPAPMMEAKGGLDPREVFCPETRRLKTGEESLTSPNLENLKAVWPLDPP
As to conditions: protein: recombinant; tags: N-terminal GST; dsDNA, one strand shown. In short, it runs like this: as §1

The next test addresses T8, ETS2 (Homo sapiens, UniProt P15036 1-469).
T8 sequence: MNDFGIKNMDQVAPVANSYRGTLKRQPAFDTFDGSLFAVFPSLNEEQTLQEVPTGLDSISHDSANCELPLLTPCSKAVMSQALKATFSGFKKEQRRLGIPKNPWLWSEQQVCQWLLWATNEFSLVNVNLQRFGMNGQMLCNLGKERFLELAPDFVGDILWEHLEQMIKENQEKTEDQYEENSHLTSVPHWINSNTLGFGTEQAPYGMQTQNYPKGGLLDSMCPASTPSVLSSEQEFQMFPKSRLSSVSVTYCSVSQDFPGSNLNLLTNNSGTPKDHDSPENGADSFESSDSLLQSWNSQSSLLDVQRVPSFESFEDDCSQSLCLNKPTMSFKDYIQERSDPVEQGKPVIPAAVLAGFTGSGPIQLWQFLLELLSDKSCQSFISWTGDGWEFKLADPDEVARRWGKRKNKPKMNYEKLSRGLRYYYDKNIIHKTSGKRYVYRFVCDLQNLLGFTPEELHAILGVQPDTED
As to conditions: protein: recombinant; tags: N-terminal GST; dsDNA, one strand shown. The method in brief: as §1

The next test deals with T9, SPDEF (Homo sapiens, UniProt O95238 1-335).
T9 sequence: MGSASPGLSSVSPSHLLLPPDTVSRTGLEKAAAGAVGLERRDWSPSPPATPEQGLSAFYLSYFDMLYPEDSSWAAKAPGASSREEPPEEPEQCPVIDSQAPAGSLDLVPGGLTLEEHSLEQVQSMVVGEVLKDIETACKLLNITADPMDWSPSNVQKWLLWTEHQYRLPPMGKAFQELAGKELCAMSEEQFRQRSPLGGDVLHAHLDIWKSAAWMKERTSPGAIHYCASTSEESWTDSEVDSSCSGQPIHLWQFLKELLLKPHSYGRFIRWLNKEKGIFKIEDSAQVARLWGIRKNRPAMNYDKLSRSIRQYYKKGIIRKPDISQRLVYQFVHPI
As to conditions: protein: recombinant; tags: N-terminal GST; dsDNA, one strand shown. In short, it runs like this:
as §1

For a further test, the target named is T10, ETV7 (Homo sapiens, UniProt Q9Y603 1-341).
T10 sequence: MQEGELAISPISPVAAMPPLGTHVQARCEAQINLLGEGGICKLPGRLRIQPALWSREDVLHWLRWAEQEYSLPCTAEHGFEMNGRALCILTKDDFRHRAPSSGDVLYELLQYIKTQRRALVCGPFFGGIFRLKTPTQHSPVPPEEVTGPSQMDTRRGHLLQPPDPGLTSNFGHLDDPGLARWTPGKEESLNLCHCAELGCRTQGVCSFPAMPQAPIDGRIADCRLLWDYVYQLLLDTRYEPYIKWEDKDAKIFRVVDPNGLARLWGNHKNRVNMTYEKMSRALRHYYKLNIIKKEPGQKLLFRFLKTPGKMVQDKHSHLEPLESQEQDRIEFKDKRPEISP
As to conditions: protein: recombinant; tags: N-terminal GST; dsDNA, one strand shown. In short, it runs like this: as §1

In a further test the target is T11, ELF5 (Homo sapiens, UniProt Q9UKW6-2 1-255).
T11 sequence: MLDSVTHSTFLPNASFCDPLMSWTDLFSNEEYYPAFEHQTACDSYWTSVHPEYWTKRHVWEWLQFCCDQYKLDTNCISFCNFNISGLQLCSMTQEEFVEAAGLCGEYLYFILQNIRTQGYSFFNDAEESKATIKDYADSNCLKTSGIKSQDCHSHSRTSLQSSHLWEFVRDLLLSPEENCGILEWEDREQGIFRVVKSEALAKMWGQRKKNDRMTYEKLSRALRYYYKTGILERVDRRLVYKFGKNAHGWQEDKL
As to conditions: protein: recombinant; tags: N-terminal GST; dsDNA, one strand shown. The method in brief:
as §1

A further test has as its target T12, ETV3 (Homo sapiens, UniProt P41162-2 1-143).
T12 sequence: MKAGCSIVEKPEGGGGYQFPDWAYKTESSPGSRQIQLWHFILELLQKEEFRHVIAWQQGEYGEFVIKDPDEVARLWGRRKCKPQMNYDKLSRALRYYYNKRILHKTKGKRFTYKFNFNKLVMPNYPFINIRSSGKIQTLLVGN
The conditions noted are these: protein: recombinant; tags: N-terminal GST; dsDNA, one strand shown. In short, it runs like this:
as §1

For a further test, the target named is ETV6 (Homo sapiens, UniProt P41212 1-452). As to conditions: protein: recombinant; tags: N-terminal GST; dsDNA, one strand shown. In short, it runs like this:
as §1

Chain of ELF4 (Q99607 whole entry): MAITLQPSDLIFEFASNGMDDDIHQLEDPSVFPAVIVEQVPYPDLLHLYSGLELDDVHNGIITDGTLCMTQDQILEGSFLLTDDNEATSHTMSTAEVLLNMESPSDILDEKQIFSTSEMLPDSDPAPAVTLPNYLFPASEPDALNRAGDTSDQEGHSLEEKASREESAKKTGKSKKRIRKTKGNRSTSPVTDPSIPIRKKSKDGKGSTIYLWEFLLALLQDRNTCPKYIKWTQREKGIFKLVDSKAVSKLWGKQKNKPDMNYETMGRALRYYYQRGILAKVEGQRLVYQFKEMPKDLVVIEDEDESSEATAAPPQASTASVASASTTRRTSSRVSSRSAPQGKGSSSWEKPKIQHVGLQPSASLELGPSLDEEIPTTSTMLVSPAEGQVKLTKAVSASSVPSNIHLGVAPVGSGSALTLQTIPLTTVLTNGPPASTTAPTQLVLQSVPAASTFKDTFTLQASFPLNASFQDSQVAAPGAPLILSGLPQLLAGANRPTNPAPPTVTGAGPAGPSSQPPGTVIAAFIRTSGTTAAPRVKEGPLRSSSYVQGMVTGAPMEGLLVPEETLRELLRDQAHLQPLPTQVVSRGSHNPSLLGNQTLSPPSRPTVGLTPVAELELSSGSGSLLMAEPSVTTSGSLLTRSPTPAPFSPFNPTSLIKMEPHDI
Chain of HSF1 (Q00613 whole entry): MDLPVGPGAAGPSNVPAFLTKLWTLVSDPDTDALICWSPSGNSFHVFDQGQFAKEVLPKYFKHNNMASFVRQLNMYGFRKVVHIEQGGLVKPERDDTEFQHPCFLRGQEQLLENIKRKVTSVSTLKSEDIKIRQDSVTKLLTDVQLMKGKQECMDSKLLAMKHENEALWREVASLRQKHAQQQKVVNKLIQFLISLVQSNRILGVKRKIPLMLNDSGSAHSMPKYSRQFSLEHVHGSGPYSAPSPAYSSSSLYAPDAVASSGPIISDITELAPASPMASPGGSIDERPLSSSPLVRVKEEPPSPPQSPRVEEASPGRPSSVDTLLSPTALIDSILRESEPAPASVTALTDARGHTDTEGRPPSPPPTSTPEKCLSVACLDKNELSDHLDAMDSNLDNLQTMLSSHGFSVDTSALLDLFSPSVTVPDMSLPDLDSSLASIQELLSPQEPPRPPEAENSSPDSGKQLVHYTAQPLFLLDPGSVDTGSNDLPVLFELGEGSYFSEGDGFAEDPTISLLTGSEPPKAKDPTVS
Chain of ETV1 (P50549 whole entry): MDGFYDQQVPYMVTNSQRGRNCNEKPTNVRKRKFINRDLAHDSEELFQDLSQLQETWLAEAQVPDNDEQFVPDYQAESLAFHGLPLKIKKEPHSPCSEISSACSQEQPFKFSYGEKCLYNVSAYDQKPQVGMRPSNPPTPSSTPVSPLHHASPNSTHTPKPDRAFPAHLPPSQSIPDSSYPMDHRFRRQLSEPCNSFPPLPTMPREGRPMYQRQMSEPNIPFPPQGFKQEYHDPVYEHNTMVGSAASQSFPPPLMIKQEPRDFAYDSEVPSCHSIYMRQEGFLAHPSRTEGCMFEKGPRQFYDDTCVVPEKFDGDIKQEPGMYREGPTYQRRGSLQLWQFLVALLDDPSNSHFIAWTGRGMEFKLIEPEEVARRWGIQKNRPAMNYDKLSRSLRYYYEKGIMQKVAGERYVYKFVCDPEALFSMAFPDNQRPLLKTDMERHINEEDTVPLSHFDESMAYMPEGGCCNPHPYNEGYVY
Chain of ETV5 (P41161 whole entry): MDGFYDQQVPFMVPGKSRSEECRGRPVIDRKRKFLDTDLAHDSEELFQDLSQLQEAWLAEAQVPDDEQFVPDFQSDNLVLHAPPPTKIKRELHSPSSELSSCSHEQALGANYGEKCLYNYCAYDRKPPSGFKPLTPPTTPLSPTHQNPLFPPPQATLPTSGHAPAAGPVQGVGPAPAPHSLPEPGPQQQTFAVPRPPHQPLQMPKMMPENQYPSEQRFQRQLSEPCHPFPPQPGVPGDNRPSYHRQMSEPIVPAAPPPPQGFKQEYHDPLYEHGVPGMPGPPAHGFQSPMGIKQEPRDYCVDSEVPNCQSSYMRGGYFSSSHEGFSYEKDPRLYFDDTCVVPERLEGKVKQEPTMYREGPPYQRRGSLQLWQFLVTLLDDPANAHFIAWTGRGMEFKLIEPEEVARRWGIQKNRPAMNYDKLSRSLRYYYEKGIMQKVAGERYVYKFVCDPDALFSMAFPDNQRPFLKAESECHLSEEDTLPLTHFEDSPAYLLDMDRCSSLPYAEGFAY
Chain of CRX (O43186 whole entry): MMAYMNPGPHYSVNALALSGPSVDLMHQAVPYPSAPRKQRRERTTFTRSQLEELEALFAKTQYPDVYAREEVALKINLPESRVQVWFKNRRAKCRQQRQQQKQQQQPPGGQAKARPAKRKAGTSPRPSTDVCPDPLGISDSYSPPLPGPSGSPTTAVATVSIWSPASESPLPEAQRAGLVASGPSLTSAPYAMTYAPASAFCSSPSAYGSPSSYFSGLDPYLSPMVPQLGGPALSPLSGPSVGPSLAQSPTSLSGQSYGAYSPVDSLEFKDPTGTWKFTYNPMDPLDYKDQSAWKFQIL
Chain of ETV6 (P41212 whole entry): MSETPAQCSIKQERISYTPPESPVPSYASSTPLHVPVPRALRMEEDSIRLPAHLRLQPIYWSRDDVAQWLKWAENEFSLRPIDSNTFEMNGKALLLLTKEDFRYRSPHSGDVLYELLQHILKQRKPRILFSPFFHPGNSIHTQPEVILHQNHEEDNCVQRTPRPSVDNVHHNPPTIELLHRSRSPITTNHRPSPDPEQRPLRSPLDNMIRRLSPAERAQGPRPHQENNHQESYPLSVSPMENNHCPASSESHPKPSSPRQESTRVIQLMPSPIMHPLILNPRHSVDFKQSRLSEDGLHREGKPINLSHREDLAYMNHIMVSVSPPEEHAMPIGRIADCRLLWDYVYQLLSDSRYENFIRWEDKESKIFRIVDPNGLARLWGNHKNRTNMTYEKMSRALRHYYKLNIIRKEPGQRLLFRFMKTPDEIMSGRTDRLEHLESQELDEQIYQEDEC

Regarding GGCCTT, the binding signal was 1.14 fold enrichment (6-mer frequency, TF over GST control) in the test with FEV; 1.16 fold enrichment (6-mer frequency, TF over GST control) with ETV5; 1.05 fold enrichment (6-mer frequency, TF over GST control) in the test with HSF1; 1.16 fold enrichment (6-mer frequency, TF over GST control) in the test with SPIC; 1.25 fold enrichment (6-mer frequency, TF over GST control) with ELF4; 1.09 fold enrichment (6-mer frequency, TF over GST control) with ELK4. Besides, the binding signal in the test with ETV2 is 1.07 fold enrichment (6-mer frequency, TF over GST control); with ELF3, 1.15 fold enrichment (6-mer frequency, TF over GST control); with CRX it was 1.02 fold enrichment (6-mer frequency, TF over GST control); with ETV1 it was 1.1 fold enrichment (6-mer frequency, TF over GST control); in the test with ERF, 1.12 fold enrichment (6-mer frequency, TF over GST control); with ETV3L, 1.05 fold enrichment (6-mer frequency, TF over GST control). Also, the binding signal is 1.09 fold enrichment (6-mer frequency, TF over GST control) in the test with ETS2; 1.06 fold enrichment (6-mer frequency, TF over GST control) with SPDEF; 1.34 fold enrichment (6-mer frequency, TF over GST control) with ETV7; 1.06 fold enrichment (6-mer frequency, TF over GST control) with ELF5; 1.11 fold enrichment (6-mer frequency, TF over GST control) with ETV3; 1.04 fold enrichment (6-mer frequency, TF over GST control) with ETV6.

The values are drawn from PMC7862700, “An all-to-all approach to the identification of sequence-specific readers for epigenetic DNA modifications on cytosine”.
